# Hits are enriched below; roughly 7.9% of the tested compounds scored in any of these assays.
# KB-V1 MDR tox – qHTS assay for MDR1-selective chemotherapeutics: Primary screen using the drug-selected MDR subline cells KB-V1 | Potency, µM (doses to about 46.1 µM), hits mostly cytotoxic | KB-V1 MDR cells viability, CellTiter-Glo, 72 h | hit rate 3.4% among 400,000; further: nearly all actives have a fitted effect of over 60% in size
#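 Cells of the MDR subline KB-V1 are plated, dosed with compound at multiple concentrations, and incubated 72 h at 37 degrees C; CellTiter-Glo is then added and luminescence read after 10 min.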
# HT1080 IDH1KD tx – qHTS for induction of synthetic lethality in tumor cells producing 2HG: qHTS for the HT-1080-IDH1KD cell line; HT-1080 IDH1 knockdown viability, ATP luminescence, 48 h; AID 686971, 2013; Potency, µM (titrated, usually from 46.1 µM), actives largely listed as cytotoxic; hit rate 2% among 360,000
#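 After a 2 h attachment period, IDH1KD HT-1080 cells took pin-transferred compound for 48 h at 37 °C; ATP-based luminescence after 10 min room-temperature reagent incubation reported viability.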
# SW480 rereplic – A quantitative high throughput screen for small molecules that induce DNA re-replication in SW480 colon adenocarcinoma cells; hit rate 1.8% among 340,000; SW480 DNA re-replication, Hoechst DNA content imaging, 48 h; Potency, µM (highest dose often 46.1 µM), most hits filed as activators; further: nearly all actives have a fitted effect of over 55% in size
#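 Readout is total intensity of Hoechst-stained nuclei, excited at 405 nm and collected at 500-530 nm. Compound treatment lasted 48 hr at 37 C in 5% CO2 before staining.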
# MCF10A rerep – A quantitative high throughput screen for small molecules that induce DNA re-replication in MCF 10a normal breast cells; hit rate 2.9% among 350,000; MCF 10A DNA re-replication, Hoechst nuclear intensity, 48 h; AID 624296, 2012; Potency, µM (series often up to 46.1 µM), usual class: activators; further: nearly all actives have a fitted effect of over 50% in size
# KB-3-1 tox – qHTS assay for MDR1-selective chemotherapeutics: Primary screen using the parental adenocarcinoma cell KB-3-1 | KB-3-1 viability, CellTiter-Glo ATP luminescence, 72 h | Potency, µM (highest dose often 46.1 µM), most hits filed as cytotoxic | hit rate 1.4% among 400,000 | AID 1347075, 2019; further: nearly all actives have a fitted effect of over 60% in size
#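 Parental KB-3-1 viability, qHTS format: 72 h compound exposure, 37 °C; CellTiter-Glo; media-only wells and DMSO plates as controls; concentration-effect fits on corrected data.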
# HT1080NT lethal – qHTS for induction of synthetic lethality in tumor cells producing 2HG: qHTS for the HT-1080-NT fibrosarcoma cell line | HT-1080-NT fibrosarcoma viability, CellTiter-Glo ATP luminescence, 48 h | Potency, µM (doses to about 46.1 µM), usual class: cytotoxic | hit rate 1.6% among 360,000;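 further: NT is the 2HG producing partner of a matched IDH1 knockdown line; nearly all actives have a fitted effect of over 55% in size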
#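 Compounds were tested in concentration-response format on HT-1080-NT cells for 48 hours at 37 degrees C. Cell viability came from CellTiter-Glo luminescence; curves were classified by r2, response magnitude and activity.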
# A number is an active result; – = inactive; ? = inconclusive; · = not tested or not shown; ! = not confirmed by another sample; [ ] = dose if it differs, or a comment. The call rests on the fitted dose curve; in most records, active means well fitted curve in the direction sought with a large enough effect; inconclusive means small, poorly fitted or top-dose-only effect, or another doubt; inactive means no such curve, though single readings can be large; an effect the other way counts as inactive or inconclusive.
SMILES,KB-V1 MDR tox,HT1080 IDH1KD tx,SW480 rereplic,MCF10A rerep,KB-3-1 tox,HT1080NT lethal
CCOC(=O)Nc1oc2ccccc2c(=O)c1CN1CCOCC1,–,–,–,16µM,–,–
COc1ccccc1N1CCN(C(=O)c2oc3ccc(F)cc3c2C)CC1,?,–,?,?,?,–
CCOc1ccccc1NC(=O)c1sc2nc(C)cc(C)c2c1N,–,·,·,·,–,·
COc1ccc(C(C(=O)NC(C)(C)C)n2c(-c3ccc(=O)[nH]c3)nc3ccccc32)cc1 (centres undefined),–,8.2µM,·,·,?,13µM
COc1ccc(Br)c(Cn2c(C)c(C(=O)N(C)Cc3ccc(F)cc3)sc2=O)c1,8.2µM,?,·,·,?,–
Cc1ccc(S(=O)(=O)N(C)c2ccc(OCC(=O)Nc3nc(-c4ccccc4)cs3)cc2)cc1,–,–,–,?,–,–
Cc1ccc(-n2c(-c3ccc(Br)cc3)c[n+]3c2CCc2ccc4cccnc4c2-3)cc1,?,3.98µM,–,?,2.59µM,?
Cc1ccc(NC(=O)Cn2nc(C(F)(F)F)c3c2CCCC3)cc1C,–,·,·,·,–,·
Cc1cc(C)c(C#N)c(SCc2ccccc2[N+](=O)[O-])n1,23µM,–,–,–,–,–
Cc1ccccc1OCC(=O)NCC(c1ccc(Cl)cc1)N1CCOCC1 (centres undefined),?,·,·,·,–,·
Cc1cc(CN(C)C(=O)CC2C(=O)NCCN2Cc2ccc(-c3ccccc3)cc2)on1 (centres undefined),–,–,–,–,–,–
O=C1COc2ccc(C(=O)CSc3nc4ccccc4c(=O)n3-c3ccc(Cl)c(Cl)c3)cc2N1,?,–,18.4µM,13µM,–,–
Cn1nnnc1SCc1csc(Nc2ccccc2)n1,–,–,–,–,–,–
CN1C/C(=C/c2ccncc2)C(=O)/C(=C/c2ccncc2)C1,–,–,23.1µM,?,–,–
COC(=O)[C@]12CCCCC=C1N(CCc1ccc(OC)c(OC)c1)C(=O)[C@H](CC(=O)N1CCCCC1)C2,?,–,·,·,–,–
CNc1ncnc2c1ncn2[C@H]1CN(Cc2ccccc2)C[C@@H](CO)O1,–,?,·,·,–,?
O=S(=O)(NCC1CCCO1)c1ccccc1F (centres undefined),–,–,–,–,–,–
COc1cccc(-c2cc(C(F)(F)F)n3ncc(S(=O)(=O)c4ccccc4)c3n2)c1,–,–,8.2µM,7.3µM,–,–
COc1cc(-c2cc(C(=O)Nc3ccccc3N3CCOCC3)c3ccccc3n2)cc(OC)c1OC,9.2µM,–,–,?,–,–
S=C1SCN(Cc2cccs2)CN1Cc1cccs1,–,–,·,·,?,–
COc1ccc(-c2nc3c(c(=O)[nH]c(=O)n3Cc3ccccc3)n2C)cc1,–,–,–,–,–,–
O=C(O)CN(CCN(CC(=O)O)CC(=O)O)CCN(CC(=O)O)CC(=O)O,·,·,24µM!,–[0.169 µM],·,·
Cc1nc(C)c(C(=O)NCc2ccccc2Cl)o1,21µM,–,–,–,?,–
CCOc1ccc(CNC(=O)c2cc3c(s2)-c2ccccc2OC3)cc1,–,·,·,·,–,·
CCOC(=O)/C(C#N)=C/Nc1cc(C(=O)OCC)cc2c(OC)c(OC)ccc12,–,–,23µM,2.6µM,–,–
O=C(O)CCn1c2c(c3ccccc31)C[C@H](NS(=O)(=O)c1ccc(F)cc1)CC2,·,·,–,–,·,·
COc1cccc(C(c2nnnn2C(C)(C)C)N2CCN(C/C=C/c3ccccc3)CC2)c1OC (centres undefined),–,–,·,·,–,?
COc1ccc(-c2cc(C#N)nc(Cl)n2)cc1,–,9.2µM,–,?,–,7.3µM
O=S(=O)(Cc1ccccc1)N1CCC(c2nc(-c3cccs3)no2)CC1,20.6µM,–,–,–,–,–
CCCCCn1c(N)c(-c2nc3ccccc3s2)c2c([N+](=O)[O-])nn(CC)c(=O)c21,18µM,–,–,2.9µM,–,–

# Screens: PubChem BioAssay, National Center for Advancing Translational Sciences (NCATS)
